Assay results reported in PubChem BioAssay (NCI).
Values joined by “and” are separate entries in the source; they are usually repeats but may differ in a detail not shown here. Equal values may be shown once. The panel holds about 83,000 compounds, 20% with a hit somewhere; the sample as a whole holds those more often.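 For each line, cells grew in 96-well plates with the test compound present at a single concentration for 48 hours.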 Active and inactive are the calls of the source. How the source made its calls: active means growth percent below 10; inactive means the rest.

Experiments:
Test in all cases: NCI-60 one-dose screen, 48 h (100 = growth as untreated, 0 = no growth, -100 = all killed)
Conditions in all cases: 10 µM unless noted
NCI-H23 lung = tested on: NCI-H23 lung
NCI-H226 lung = tested on: NCI-H226 lung
NCI-H322M lung = tested on: NCI-H322M lung
HOP-62 NSCLC = tested on: HOP-62 NSCLC
HOP-92 NSCLC = tested on: HOP-92 NSCLC
NCI-H522 lung = tested on: NCI-H522 lung
786-0 renal = tested on: 786-0 renal
COLO 205 colon = tested on: COLO 205 colon
DU-145 prostate = tested on: DU-145 prostate
K-562 leukemia = tested on: K-562 leukemia
MALME-3M melanoma = tested on: MALME-3M melanoma
MDA-MB-231 breast = tested on: MDA-MB-231 breast
RXF 393 renal = tested on: RXF 393 renal
SF-268 CNS = tested on: SF-268 CNS
SF-295 CNS = tested on: SF-295 CNS
SF-539 CNS = tested on: SF-539 CNS
UACC-257 melanoma = tested on: UACC-257 melanoma
M14 melanoma = tested on: M14 melanoma

Measured: growth

CCN(CC)CCC(CNc1c2ccc([N+](=O)[O-])cc2nc2cc(OC)c(OC)cc12)c1ccccc1 (stereo not drawn)
active: NCI-H23 lung -86.4% and -71.3% | NCI-H226 lung -65.3% and -61.1% | NCI-H322M lung -39.9% and -76.5% | HOP-62 NSCLC -9.52% and -86.4% | HOP-92 NSCLC -42.2% | NCI-H522 lung -45% and -79.4% | 786-0 renal -74.2% and -91.6% | COLO 205 colon -49.7% and -100% | DU-145 prostate -85.2% and -100% | K-562 leukemia -18.8% | MALME-3M melanoma -80.1% and -89.1% | MDA-MB-231 breast -58.4% and -94.9% | RXF 393 renal -89.8% | SF-268 CNS -48.5% and -98.7% | SF-295 CNS 3.98% and -90.3% | SF-539 CNS -86.9% and -100% | UACC-257 melanoma -41.2% and -97.1% | M14 melanoma -63.2% and -97.4%

CC1(C)C2CCC1(CS(=O)(=O)O)C(=O)C2 (stereo not drawn)
inactive: HOP-62 NSCLC 101%

Nc1ccn(C2OC(CO)C(O)C2O)c(=O)n1 (stereo not drawn)
inactive: DU-145 prostate 24% and 12.2% and 114% | MDA-MB-231 breast 110% [middle of 4 runs] | RXF 393 renal 90.6% and 33.4% and 134% | SF-268 CNS 35.8% and 41.2% and 104%
